# According to PubChem BioAssay (Tox21):
# Results filed as inconclusive are left out. Entries that show only a call come without a potency. Unmarked numbers belong to inactive results. Activity calls are given as the source filed them. The call rests on the fitted dose curve; in most records, active means well fitted activation curve with a large enough effect in the repeat runs; inconclusive means weak or mixed curves; inactive means flat fitted curve, though single readings scatter.
# Assay: A CellTox Green Cytotoxicity Assay to monitor cytotoxicity in HepG2 cells - 8 hour (AID 1224890); further: nearly all actives have a fitted effect of over 45% in size
# Settings: CellTox Green fluorescence; series mostly up to 76.8 µM
# From the text: National Center for Advancing Translational Sciences [NCATS]
# NIH Chemical Genomics Center [NCGC]
# U.S. Environmental Protection Agency [EPA]
# National Institutes of Environmental Health Sciences [NIEHS]
# National Toxicology Program [NTP]
# Cell-based models are critical for drug discovery. Determining the natural cytotoxic effects resulting from test compounds is an essential research activity. A CellTox Green Cytotoxicity Assay to monitor cytotoxicity in real time of continues cell culture during 40 hours of the compound treatment was used to screen Tox21 10K library compounds in HepG2 cells. CellTox Green Cytotoxicity Assay is a nonlytic, homogeneous, biofluorescent method to measure cytotoxicity in cell culture after experimental manipulation. The assay system uses a proprietary asymmetric cyanine dye that is excluded from viable cells but preferentially stains the dead cell's DNA. […] Viable cells produce no appreciable increases in fluorescence. Therefore, the fluorescence signal produced by the binding interaction with dead cell DNA is proportional to cytotoxicity.
# The mixture of HepG2 cell suspension and reagents were dispensed at 600cells/6 ul/well in 1536-well tissue culture treated black solid bottom plates using a Multidrop dispenser. After the assay plates were incubated at a 37 C/5% CO2 incubator for 5 hours, 23 nL of compounds dissolved in DMSO, positive and negative controls was transferred to the assay plate by a pintool work station. The plates were incubated at 37 C for 40 hours. The fluorescence intensity were measured at 0h, 8h, 16h, 24h, 32h and 40h time points using ViewLux plate reader during compound treatment.
SMILES,Potency,cytotoxicity increase
CC(C)CC(C)(C)C,inactive,–
CC(C)Cc1nccs1,inactive,–
C[C@H](CN1CCCC1)C(=O)c1ccc(C(F)(F)F)cc1,inactive,–
CCCCOC(=O)CC#N,inactive,–
O=C1OC(=O)C2CC=CCC12 (stereo not given),inactive,–
CC(C(=O)O)c1ccc2c(c1)Cc1cccnc1O2 (stereo not given),inactive,–
O=C(Cl)c1cc(Cl)cc(Cl)c1,inactive,–
CCCCCCCCOCCCN,inactive,–
CC(=O)Nc1ccn(C2COC(COC(=O)c3ccccc3)O2)c(=O)n1 (stereo not given),inactive,–
CCn1nc(Cc2ccccc2)cc1C1CCN(C[C@H]2C[C@H](N(C)[C@@H](C(=O)O)C(C)C)C[C@@H]2c2cccc(F)c2)CC1,inactive,–
CCCc1nc(C)c2c(=O)[nH]c(-c3cc(S(=O)(=O)N4CCN(CC)CC4)ccc3OCC)nn12,inactive,–
COc1ccc(C(=O)c2ccc(C)cc2)c(O)c1,inactive,–
O=C1C=CCCC1,inactive,–
CO[C@@H]1[C@@H](O[C@@H]2O[C@H](C)[C@@H](O[C@H]3C[C@@](C)(O)[C@@H](O)[C@H](C)O3)[C@H](N(C)C)[C@H]2O)[C@@H](CC=O)C[C@@H](C)[C@@H](O[C@@H]2CC[C@H](N(C)C)[C@@H](C)O2)/C=C/C=C/C[C@@H](C)OC(=O)C[C@H]1OC(C)=O,inactive,–
COc1ccc(/C=C/S(=O)(=O)NC(=O)c2ccc(C)cc2Cl)cc1,inactive,–
CCc1ccc2c(c1)C(=O)c1ccccc1C2=O,inactive,–
COC(=O)C(C)(C)C,inactive,–
COC=O,–,-0.393% [at 6.97 µM]
Cc1c(Nc2ncccc2C(=O)O)cccc1C(F)(F)F,inactive,–
CCN(CC)CC(=O)OCC(=O)[C@@]1(O)CC[C@H]2[C@@H]3CCC4=CC(=O)CC[C@]4(C)[C@H]3[C@@H](O)C[C@@]21C,inactive,–

SMILES,Potency,cytotoxicity increase
O=C(O)c1c2ccccc2cc2ccccc12,inactive,–
N#Cc1ccc(CC(=O)c2cccc(C(F)(F)F)c2)cc1,inactive,–
O=C(OCCCCCOC(=O)c1ccccc1)c1ccccc1,inactive,–
CC(Cc1ccccc1)(NC(=O)CN)c1ccccc1 (stereo not given),inactive,–
CCCCCCCCC(=O)OCC(C)OC(=O)CCCCCCCC (stereo not given),inactive,–
COc1ccc(C(=O)Nc2ccccc2)cc1[N+](=O)[O-],inactive,–
CC1(C)CC(O)CC(C)(C)N1[O],inactive,–
Nc1nc(Cl)nc2c1ncn2[C@H]1C[C@H](O)[C@@H](CO)O1,inactive,–
CCCCCCCCCCCC(=O)OCC,inactive,–
CO[C@@H]1COCC[C@@H]1N[C@@H]1CC[C@@](C(=O)N2CCc3ncc(C(F)(F)F)cc3C2)(C(C)C)C1,inactive,–
CCCOC(C)=O,inactive,–
CCOC(C)OCC,inactive,–
CCCCCCCCCCCCN1CCOCC1,inactive,–
C=Cc1ccc(C=C)cc1,inactive,–
O=C(O)COCC(=O)O,inactive,–
C=CC(=O)NC(C)(C)C,inactive,–
O=C(O)c1cc(C(=O)O)c(C(=O)O)cc1C(=O)O,inactive,–
Nc1ccccc1Nc1ccccc1,inactive,–
OCCCO,inactive,–
C[C@H](N)C(=O)N[C@@H](C)C(=O)NC1[C@H]2CN(c3nc4c(cc3F)c(=O)c(C(=O)O)cn4-c3ccc(F)cc3F)C[C@@H]12 (stereo not given in full),inactive,–
